Assay results: ChEMBL document CHEMBL3988442, “University of Dundee, Small-Polar-MMV Screening Library” (2021)
Among all 48,000 compounds or so, about 13,000 (27%) showed an effect of 50% or more. The list shows a part of the results.

System: Wolbachia pipientis
Assay: Anti-Wolbachia Cell-Based Screen
Format: functional
Set-up: scale not given: in the data most compounds retested in dose-response had high values
Details: 5 µM

Compound	Percent Effect [%]
O=C(N1CCc2ccccc2CC1)C1(O)Cc2ccccc2C1	1.099
Cc1ccc2c(c1)C(N(C)C)CC21CCN(CCO)CC1.O=C(O)C(F)(F)F.O=C(O)C(F)(F)F (stereo not drawn)	1.059
Cc1nn(C)c2nc(NC(C)c3nnn[nH]3)sc12 (stereo not drawn)	114.7
O=C(O)C(F)(F)F.O=C(O)C(F)(F)F.c1cncc(C2COC3(CCN(Cc4cccs4)CC3)C2)c1 (stereo not drawn)	94.58
c1cncc(NCCNC2CSCCSC2)c1	16.15
Cc1nc(CC(=O)NCc2csc(N3CCCC3)n2)cs1	17.94
O=C(O)C(F)(F)F.O=C(c1ccncc1F)N1CCc2ncnc(C3CC3)c2CC1	13.05
Cc1cc(CN2CCN(C(=O)NCCCc3cn[nH]c3C)CC2)on1	-23.87
Cc1csc(N2CCN(C(=O)CCC(=O)c3ccc(C)s3)CC2)n1	7.228
c1cnc(Nc2cncc(C3CCCN(c4ncccn4)C3)n2)nc1 (stereo not drawn)	144.2
COc1cccc(N2CCN(C(=O)C(OC)c3ccccc3)CC2=O)c1 (stereo not drawn)	13.04
Cc1cccc(CN2CCC3(CCCN(C(=O)NC4CC4)C3)C2=O)n1.O=C(O)C(F)(F)F (stereo not drawn)	34.29
c1ccc(-c2n[nH]c(CCNc3nnc(C4CCC4)o3)n2)cc1	-23.29
CC(C)Oc1ncccc1CNC(=O)N1CCOCC1	12.39
CC(=O)N1CCN(C(=O)Cc2cnc(-c3c(Cl)cccc3Cl)s2)CC1	110.1
CCc1nc(CN2CCCN(C(=O)CCc3ccco3)CC2)cs1	-5.985
Cc1nc(C(=O)N2C[C@@H]3CN(S(C)(=O)=O)CCO[C@@H]3C2)cs1	-14.32
Cc1cc(N2CCC(C(=O)N(C)C)CC2)nc(-c2ccncc2)n1	121.6
CN(Cc1cccc(C(N)=O)c1)CC1CCCN1c1cccnn1 (stereo not drawn)	103.6
CC(C)(C)C(=O)NCCNCc1ccc(Cl)c2cccnc12	-7.376
COc1ccc2c(c1)C(NCCc1ncc(C)s1)CCCO2 (stereo not drawn)	17.43
CC(C)CNC(=O)Nc1cccc(CN2CCOC2=O)c1	-15.82

Compound	Percent Effect [%]
CCOc1ncccc1C(=O)NC1CCCN(c2ncccn2)C1 (stereo not drawn)	120.7
COc1ccccc1-n1c(CC(C)C)nnc1SCC(=O)O	-51.76
COc1ccc(C)cc1-n1cnnc1C1CCCN(C)C1 (stereo not drawn)	8.034
CCN(CC)C(=O)c1nnn(Cc2ccccc2)c1OC	4.418
Cn1cccc1C(=O)N1CCc2ncc(Cn3cccn3)n2CC1	-10.36
CN(Cc1nc(N2CCCC2)ncc1-c1ccncc1)C(=O)C(C)(C)C.Cl	94.15
CN1CC[C@]2(CN(CC3CCOC3)C[C@H]2c2ccccc2)C1=O.O=C(O)C(F)(F)F (stereo partly drawn)	100.2
CC(=O)NC(C(=O)N1CCn2cncc2C1)C(C)C (stereo not drawn)	3.291
Cc1cnn(CC2CN(c3ccc(C#N)cn3)CCO2)c1 (stereo not drawn)	117.6
OC1(CN2CCCC2)COCCN(c2nnc(-c3ccccc3)s2)C1 (stereo not drawn)	-13.1
COCCN1CCOCC12CCN(C(=O)Cc1cccs1)CC2.O=C(O)C(F)(F)F	7.053
CCCS(=O)(=O)N1CCCC(c2nc(-c3ccccc3)c[nH]2)C1 (stereo not drawn)	7.84
COc1ccc(C(=O)N2CCC(Nc3cccnn3)CC2)c(OC)c1	-3.344
CN(C)CCNc1cc(-c2ccc[nH]c2=O)c2cc[nH]c2n1	6.813
COCCOc1ccc(NC(=O)C2CCC2)cn1	-0.09217
Cc1ccccc1CSc1nc(N)cc(N2C[C@H](O)[C@@H](N(C)C)C2)n1	-0.3306
CN(Cc1cnn(C)c1)S(=O)(=O)N1CCCC1c1ccco1 (stereo not drawn)	-4.037
Cc1ccc(C2CSCCN2CCS(C)(=O)=O)cc1 (stereo not drawn)	-9.324
Cc1cccc2c(CCNC(=O)NCC[S+](C)[O-])c[nH]c12 (stereo not drawn)	-10.94
CN(Cc1cscn1)C1CCCN(Cc2noc(C3CC3)n2)C1 (stereo not drawn)	3.354
CC1CCCCN1C(=O)CN1CCN(c2ccc3nncn3n2)CC1 (stereo not drawn)	-2.497
CC(C)n1cnc2c1C(C(=O)N1CCCC1)N(S(C)(=O)=O)CC2 (stereo not drawn)	-12.38

Compound	Percent Effect [%]
N#CCCCN1CCCC1Cc1ccccc1 (stereo not drawn)	-5.887
CC(=O)N1CCN(c2cc(-c3ccccc3)nc3c(C)c(C)nn23)CC1	-0.0371
CC(C)N(CC(N)=O)CC(=O)NCCc1c(F)cccc1F	4.922
CCSc1ccccc1C(=O)NCC1CCN(Cc2ccsc2)CC1	107.8
COc1ccc(-c2c(C)nn3c(=N)c(C#N)n[nH]c23)cc1	88.05
O=C(NCCCn1ccnc1)c1csc2c1CCCC2	4.867
Cc1ccc(N2CCCN(C(=O)CC3CCCO3)CC2)nn1 (stereo not drawn)	4.405
Cc1cnn(CC2CN(c3ncnc4c3CCC4)CCO2)c1 (stereo not drawn)	-34.52
CCc1ncc(C(=O)NCCN2CCNC2=O)cn1	99.04
COc1cc(N2CCC3(CC2)CN(C)C(=O)CO3)ncn1	113.9
Cc1cc(C)n(CC(=O)N2CCCCC2CCN(C)C)c(=O)n1 (stereo not drawn)	101.4
O=C(NCc1nc[nH]n1)c1cc(COc2cccc(C(F)(F)F)c2)[nH]n1	0.1207
CN1C[C@@H]2CN(Cc3ccsc3)CCC[C@]2(C(=O)O)C1.O=C(O)C(F)(F)F.O=C(O)C(F)(F)F	3.355
Cc1nnc2n1CCN(C(=O)c1cnc(C3CC3)s1)C2	2.098
Cc1ccc(F)c2c1CCCN2CC(=O)NC1CCS(=O)(=O)C1 (stereo not drawn)	90.32
Fc1cccc2[nH]c(CN3CCc4cncnc4C3)nc12	8.027
Cn1c(=O)[nH]c(=O)n2c(CC(=O)Nc3ccccc3)cnc12	114.1
N#Cc1cccc(CS(=O)(=O)NCCC(O)c2ccccc2)c1 (stereo not drawn)	7.655
CCOCCN1CCN(c2ccc(C#N)cn2)CC1	109.9
CCc1nc(C)sc1CN1CC[C@](C)(O)[C@H](C)C1	84.46
Cc1c(C(C)NC2CCCC2)cnn1-c1ccc(F)cc1F (stereo not drawn)	1.139
NS(=O)(=O)NCC1(c2ccccc2Br)CC1	-0.7264

Compound	Percent Effect [%]
O=C(C1CCC1)N1CCC(C2CCN(Cc3ccc(Cl)cc3)C2)CC1 (stereo not drawn)	11.03
Cc1cc(CNc2cc(-c3ccoc3C)nn2CCO)c(C)o1	-24.32
CC(=O)Nc1ccc2nc(CN(C)Cc3noc(C)n3)ccc2c1	88.54
CC1c2ncc(COCc3ccccn3)n2CCN1C1CCCC1.O=C(O)C(F)(F)F.O=C(O)C(F)(F)F (stereo not drawn)	16.64
Cc1[nH]ccc1C(=O)N[C@H]1CN(S(C)(=O)=O)C[C@@H]1C1CC1	3.151
COc1ccc(-c2noc(C(N)CCSC)n2)cc1 (stereo not drawn)	92.78
Cn1ccc(C(=O)N2C[C@@H]3OCCN(c4ncccn4)[C@@H]3C2)n1.O=C(O)C(F)(F)F	98.93
Cc1ncsc1C(=O)NCCSCCCO	-0.9457
CC(C)c1nc(CSc2nnc(Cn3cncn3)o2)cs1	-8.133
CCN(C)S(=O)(=O)c1c(F)cc(NC(C)=O)cc1F	15.35
CCCN1CC2(CCN(C)CC2)CC1C(=O)NCCn1ccc(C)n1 (stereo not drawn)	5.137
COCC(=O)N1CCN(CCn2cccn2)c2nc(C)ccc2C1.O=C(O)C(F)(F)F	116.6
Fc1ccccc1CN(CCCn1ccnc1)CC1CCOC1.O=C(O)CC(O)(CC(=O)O)C(=O)O (stereo not drawn)	96.39
CC(SCCC(=O)NC(N)=O)c1cccc(F)c1 (stereo not drawn)	-9.647
Cc1ccc(CN2C[C@@H]3COC[C@H](NS(C)(=O)=O)[C@@H]3C2)s1.O=C(O)C(F)(F)F	111.5
CNC(=O)c1sc(C2CCCC2)nc1C	1.771
COc1ccc2cc(C(=O)N3CCCCC3CC(N)=O)[nH]c2c1 (stereo not drawn)	-6.391
O=C(CN1CCOC(CNc2cccnn2)C1)N1CCCCC1 (stereo not drawn)	113.9
Cc1noc(C[C@@H]2COC[C@H]3CN(S(=O)(=O)C4CC4)C[C@@H]23)n1	6.683
Cn1cccc1C(=O)COc1ccc(S(N)(=O)=O)cc1	87.78
Cc1noc(CN2CCN(CC(C)O)CC2)n1 (stereo not drawn)	16.1
O=C(Cc1ccsc1)N1C[C@@H]2C[C@@H](c3nnc(C4CC4)o3)O[C@@H]2C1	1.752

Compound	Percent Effect [%]
CCc1noc(C)c1C(=O)NCc1ccccn1	-15.45
Cc1occc1C(=O)NCc1ccc(N2CCCC(C(N)=O)C2)cc1 (stereo not drawn)	-5.63
Cc1ccsc1CN1CCC(c2cc(C(C)C)n[nH]2)CC1	15.3
CCCN1CCC(CC(=O)N(C)CC(=O)c2ccc(O)cc2)CC1	-25.77
CN(Cc1ccsc1)C(=O)C1CCC(=O)N(Cc2ccccn2)C1 (stereo not drawn)	0.2635
O=C(c1ccoc1)N1CCC2(C1)CN(c1ncccn1)C2	-1.221
CNC(=O)C1(c2cnccn2)CCCN1C(=O)c1cccnc1OC (stereo not drawn)	97.1
Cc1ccccc1CN1CCNC(=O)C1CC(=O)NCC1CCCCC1 (stereo not drawn)	13.06
CCc1nc(CN2CCCC(NCc3cc(C)no3)C2)no1 (stereo not drawn)	2.816
COc1ccc(Cc2nnc3n2N=C(C(C)(C)C)CS3)cc1	3.244
Cc1nc(C2CCCN(C(=O)c3ccc(N4CCCC4)nc3)C2)no1 (stereo not drawn)	-0.5946
CCOCc1cncc2c1CCN(C(=O)c1cccc(C#N)c1)C2	8.725
CC(=O)Nc1cccc(C(C)NCC2CCS(=O)(=O)CC2)c1 (stereo not drawn)	10.2
CC(=O)c1c(F)cccc1N1CCC(Cc2cccnc2)CC1	-2.782
CCCc1nnc(NC2CCN(CCO)CC2)o1	-14.34
CCc1nc(CCNC(=O)Nc2ccc(C(=O)NC)cc2C)cs1	3.747
CCN1CCN(C(=O)C2CCCc3[nH]ncc32)CC1 (stereo not drawn)	-17.44
CCO[C@H]1CN(C)C[C@@H]1NC(=O)c1c[nH]nc1C1CCCCC1	-8.959
CCc1nc(C2CCCN(C(=O)CC3CCOCC3)C2)no1 (stereo not drawn)	122.8
Cc1ccc(N2CCCc3sc(C(=O)NCCC#N)nc32)nn1.O=C(O)C(F)(F)F	-4.317
